The inhibition is the change of the read-out against control, counted positive when it falls.

Records with an inconclusive call do not appear. Activity calls are given as the source filed them.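 The calls were made as follows, unless noted: active = percent response above 42, roughly 3 SD of non-fluorescent test compounds; inactive = the rest.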

Experiment [1] is described as follows: yeast TOR pathway RPL19A-GFP modulators, primary screen, cell-based, S. cerevisiae, multiplex flow cytometry (AID 1862; in the data active = percent of DMSO control GFP below about 86%;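 also: lower values mimic rapamycin by blocking the RPL19A rise seen in DMSO cells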). The settings on record: S. cerevisiae RPL19A-GFP strain, flow cytometry fluorescence, 3 h; at 10 µM; stronger effect = lower value. Background: Flow cytometry measures light scatter and fluorescence of single cells or particles in a stream.
Experiment [2] is described as follows: modulators of MEP2-GFP levels in yeast, primary screen, S. cerevisiae, multiplex flow cytometry (AID 1867;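 active = GFP response, as percent of the DMSO control, above the screen-wide mean plus 3 SD, about 139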;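 also: median GFP channel fluorescence of barcode-gated MEP2-GFP cells measured by flow cytometry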). Particulars: S. cerevisiae MEP2-GFP strain, 3 h, at 10 µM, stronger effect = higher value, 100% means same as DMSO wells.
Experiment [3] can be described thus: modulators of CIT2-GFP expression in yeast, primary screen, S. cerevisiae, GFP fusion, multiplex flow cytometry (AID 1870;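 active = percent response above a set limit, the screen-wide mean plus 3 SD, cut at about 130% in these data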;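 also: barcoded CIT2-GFP strain pooled with four other GFP strains with rapamycin as positive control; median GFP fluorescence per well over plate mean of DMSO wells so 100% = DMSO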). The settings on record: 3 h, at 10 µM, stronger effect = higher value.
Experiment [4] can be described thus: modulators of LAP4-GFP expression in yeast, primary screen, S. cerevisiae, multiplex flow cytometry (AID 1873;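 active = GFP signal, as percent of the solvent control, above the screen mean plus 3 SD, about 149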). The settings on record: 3 h, at 10 µM, stronger effect = higher value.
The nature of experiment [5]: modulators of AGP1-GFP expression in yeast TOR pathway, primary screen, cell-based, multiplex flow cytometry, S. cerevisiae (AID 1887;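 active = GFP signal above the screen-wide mean plus 3 SD, that is over about 124.5% of the solvent control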;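 also: AGP1-GFP fusion strain of S. cerevisiae within a five-strain barcoded multiplex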). Particulars: 3 h, at 10 µM, stronger effect = higher value.
Experiment [6] in a line: inhibitors of CD8+ T cell-vesicle binding, pilot screen, LFA-1/ICAM-1 modulator project, MLPCN validation set, flow cytometry (AID 2523;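 active = response below a set limit, under 55% cells CD8-positive and vesicle-bound, and CD8 cells' 90th-percentile brightness under 279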;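 as to vesicle binding response: mean PE anti-B7-1 fluorescence of CD8+ cells relative to row control; 100% = QL9-loaded vesicles with DMSO vehicle in the same plate row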). The settings on record: 2C mouse CD8+ T cells, at 7 µM, stronger effect = lower value; double positive events: measured here: CD8+/vesicle+ event percentage.
In experiment [7] the target is Integrin beta-1 (Homo sapiens) + Integrin alpha-4 (Homo sapiens) (UniProt P13612+P05556). Nature of the experiment: inhibition of HUTS-21 binding to VLA-4, pilot screen, VLA-4 allosteric modulator project, U937 cells, HUTS-21 mAb, flow cytometry, validation set (AID 2674;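 active = inhibition above 50%, about 3 SD of the validation set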;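 also: antibody binding induced by the VLA-4 ligand LDV present at three times its Kd; 0% = LDV ligand with antibody and no compound and 100% = antibody without LDV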). Particulars: HUTS-21 LIBS mAb binding, at 6.7 µM, stronger effect = higher value, binding induced by LDV ligand.

A short description of experiment [8]: superoxide lowering in aged yeast cells, pilot screen, validation compound set (AID 2706;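 active = superoxide response below 65% of plate, a cut near 3 SD across the whole screen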;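 also: yeast exposed to compound for one week at 30 degrees C before staining; 100% = mean of all compound wells on the same plate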). Particulars: S. cerevisiae aging, superoxide DHE fluorescence; at 10 µM; stronger effect = lower value.
Experiment [9] addresses Beta-adrenergic receptor kinase 1 (Homo sapiens) (UniProt P25098). In words: GRK2 binders displacing RNA aptamer, biochemical, validation, human GRK2, bead flow cytometry (AID 488806;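 active = aptamer binding inhibition above 30%, about 3 SD of noise from non-fluorescent compounds; inactive = inhibition at or below 30%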). Particulars: bead-bound GRK2, FAM-aptamer displacement, at 10 µM, stronger effect = higher value.
Experiment [10] addresses Beta-2 adrenergic receptor (Homo sapiens) (UniProt P07550). Nature of the experiment: beta2AR agonists driving receptor internalization, pilot screen, cell-based, FAP fluorogen, flow cytometry, validation set (AID 504459).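 Also: agonist-driven loss of surface beta2AR via internalization measured by FAP dye flow cytometry.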 Particulars: Am2.2-beta2AR cells, FAP surface receptor flow cytometry; at 10 µM; stronger effect = higher value.
Experiment [11] concerns the target AP-2 complex subunit beta (Homo sapiens) (UniProt P63010). Nature of the experiment: inhibitors of arrestin peptide binding to AP2, pilot screen, biochemical, validation set, GST-AP2 beads, flow cytometry (AID 504541;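 active = inhibition above 54%, about 3 SD of non-fluorescent compounds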;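 also: AP2 carries R879A mutation and is captured from E. coli lysate; bead-bound FITC arrestin peptide fluorescence measuring arrestin peptide binding to AP2; 0% = DMSO wells and 100% = excess unlabeled arrestin peptide control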). The settings on record: FITC arrestin peptide, at 10 µM, stronger effect = higher value, AP2 beta2 appendage fragment, R879A mutant.
Experiment [12] in a line: yeast V-ATPase proton transport modulators, S. cerevisiae, pHLuorin, HTS validation (AID 504600; in the data active = response above about 15%;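 also: plate controls were DMSO for no effect and reference compound for full effect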). Particulars: S. cerevisiae pHLuorin cytosolic pH, at 10 µM, stronger effect = higher value.
For experiment [13], the system named is anti-desmoglein-3 scFv antibody binding to human DSG3. In words: inhibitors of anti-DSG3 scFv binding to DSG3, pilot screen, biochemical, validation compound set, bead-based, flow cytometry (AID 588368;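 active = binding below the plate cutoff, the plate median minus 3 SD, with a reading above zero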;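 also: signal is the median channel fluorescence of bead-bound GFP antibody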). Particulars: Protein G beads, DSG3-Fc, scFv-GFP binding, at 10 µM, stronger effect = lower value.
Experiment [14] in a line: inhibitors of fungal efflux pumps CDR1, CDR2, MDR1, pilot screen, validation compound set, multiplex, phenotypic (AID 588506;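 active = efflux inhibition above 0.42, the validation set average plus 4 SD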;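 also: Nile Red retained in cells so higher fluorescence means more efflux inhibition; 0 = negative control wells and 1 = enniatin B 25 µM full block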). Particulars: S. cerevisiae pump-expressing triplex, Nile Red efflux flow cytometry; at 10 µM; stronger effect = higher value; the pumps come from Candida albicans.
Experiment [15] has as its target ATP-binding cassette sub-family B member 6 (Homo sapiens) (UniProt Q9NP58). In words: ABCB6 transporter inhibitors, pilot screen, K562-ABCB6 cells, flow cytometry, validation set (AID 588550;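 active = inhibition above the screen-wide mean plus 3 SD, about 51%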;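 also: 0% = DMSO wells and 100% = benzethonium chloride 70 µM positive control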). Particulars: K562-ABCB6 porphyrin accumulation, 1 h, at 10 µM, stronger effect = higher value.
The nature of experiment [16]: promoters of myeloid differentiation in arrested cells, primary screen, cell-based, GFP/MAC1 double positive, flow cytometry, validation set (AID 588685;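 active = differentiation response of at least 50%, scaled between solvent and reference control, from cells with both markers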;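 also: compound exposure lasts four days before antibody staining and flow analysis; 0% = DMSO wells and 100% = 5 µM fulvestrant positive control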). The settings on record: ER-HoxA9 marrow cells, stronger effect = higher value, normalized: vehicle 0, fulvestrant 100.

Sequence of Beta-2 adrenergic receptor (Homo sapiens) (P07550 whole entry, looked up): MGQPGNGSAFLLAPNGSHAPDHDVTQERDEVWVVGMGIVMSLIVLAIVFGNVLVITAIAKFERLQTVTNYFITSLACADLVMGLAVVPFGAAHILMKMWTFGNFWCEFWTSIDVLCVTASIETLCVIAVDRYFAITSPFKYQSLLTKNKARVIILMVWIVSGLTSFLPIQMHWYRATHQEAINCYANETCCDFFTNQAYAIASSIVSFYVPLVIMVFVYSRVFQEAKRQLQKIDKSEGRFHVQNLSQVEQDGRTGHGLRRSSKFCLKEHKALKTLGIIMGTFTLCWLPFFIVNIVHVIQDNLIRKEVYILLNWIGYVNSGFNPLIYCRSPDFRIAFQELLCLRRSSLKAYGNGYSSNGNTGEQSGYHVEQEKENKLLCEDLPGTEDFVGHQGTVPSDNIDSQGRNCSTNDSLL
Sequence of Integrin beta-1 (Homo sapiens) + Integrin alpha-4 (Homo sapiens) (P05556 whole entry, looked up): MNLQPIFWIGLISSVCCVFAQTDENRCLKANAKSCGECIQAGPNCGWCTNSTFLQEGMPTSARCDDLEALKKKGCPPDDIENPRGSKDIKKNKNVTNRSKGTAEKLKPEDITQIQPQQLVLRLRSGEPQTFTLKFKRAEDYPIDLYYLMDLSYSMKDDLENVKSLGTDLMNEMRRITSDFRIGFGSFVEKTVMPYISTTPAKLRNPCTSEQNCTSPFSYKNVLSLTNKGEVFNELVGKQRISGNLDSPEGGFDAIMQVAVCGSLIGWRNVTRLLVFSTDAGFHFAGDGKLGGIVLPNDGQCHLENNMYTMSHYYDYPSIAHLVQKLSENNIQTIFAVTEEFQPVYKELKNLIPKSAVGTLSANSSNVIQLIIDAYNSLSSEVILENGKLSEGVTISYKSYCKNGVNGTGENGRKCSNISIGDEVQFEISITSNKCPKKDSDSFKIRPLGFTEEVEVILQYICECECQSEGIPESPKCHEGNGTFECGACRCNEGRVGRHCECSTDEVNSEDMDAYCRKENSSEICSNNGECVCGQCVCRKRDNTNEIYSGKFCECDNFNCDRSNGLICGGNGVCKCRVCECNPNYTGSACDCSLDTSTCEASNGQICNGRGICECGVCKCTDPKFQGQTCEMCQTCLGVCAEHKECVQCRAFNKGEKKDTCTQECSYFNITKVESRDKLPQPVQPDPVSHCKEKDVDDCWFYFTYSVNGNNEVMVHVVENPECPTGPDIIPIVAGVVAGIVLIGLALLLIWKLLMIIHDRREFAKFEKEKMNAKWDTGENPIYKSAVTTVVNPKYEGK
Sequence of Integrin beta-1 (Homo sapiens) + Integrin alpha-4 (Homo sapiens) (P13612 whole entry, looked up): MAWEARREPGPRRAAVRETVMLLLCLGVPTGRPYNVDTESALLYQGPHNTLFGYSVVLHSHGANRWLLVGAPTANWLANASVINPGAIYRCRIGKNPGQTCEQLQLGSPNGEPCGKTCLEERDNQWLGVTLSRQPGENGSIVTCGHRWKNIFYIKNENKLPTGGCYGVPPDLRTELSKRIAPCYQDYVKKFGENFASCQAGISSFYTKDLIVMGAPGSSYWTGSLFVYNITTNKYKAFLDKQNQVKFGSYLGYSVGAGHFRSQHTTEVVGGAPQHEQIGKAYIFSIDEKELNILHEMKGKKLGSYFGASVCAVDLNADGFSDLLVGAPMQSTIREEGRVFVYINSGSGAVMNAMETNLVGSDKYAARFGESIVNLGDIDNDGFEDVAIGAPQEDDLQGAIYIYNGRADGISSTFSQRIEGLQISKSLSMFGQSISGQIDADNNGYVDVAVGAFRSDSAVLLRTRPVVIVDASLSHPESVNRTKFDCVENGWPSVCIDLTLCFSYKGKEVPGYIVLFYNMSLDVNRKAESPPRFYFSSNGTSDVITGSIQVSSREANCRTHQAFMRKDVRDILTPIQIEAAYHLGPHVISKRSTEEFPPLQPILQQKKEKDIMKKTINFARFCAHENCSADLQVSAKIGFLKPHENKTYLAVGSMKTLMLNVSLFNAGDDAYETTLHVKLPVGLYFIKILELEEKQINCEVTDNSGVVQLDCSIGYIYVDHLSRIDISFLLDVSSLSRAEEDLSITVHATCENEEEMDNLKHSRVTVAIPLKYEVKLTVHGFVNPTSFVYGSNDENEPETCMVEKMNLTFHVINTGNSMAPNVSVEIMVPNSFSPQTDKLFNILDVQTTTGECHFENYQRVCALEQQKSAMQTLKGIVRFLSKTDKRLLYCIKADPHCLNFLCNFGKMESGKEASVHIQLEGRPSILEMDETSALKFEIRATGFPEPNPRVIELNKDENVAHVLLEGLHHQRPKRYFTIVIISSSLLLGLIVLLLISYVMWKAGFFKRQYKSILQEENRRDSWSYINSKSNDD
Sequence of AP-2 complex subunit beta (Homo sapiens) (P63010 whole entry, looked up, the tested form may be a part, one chain of several): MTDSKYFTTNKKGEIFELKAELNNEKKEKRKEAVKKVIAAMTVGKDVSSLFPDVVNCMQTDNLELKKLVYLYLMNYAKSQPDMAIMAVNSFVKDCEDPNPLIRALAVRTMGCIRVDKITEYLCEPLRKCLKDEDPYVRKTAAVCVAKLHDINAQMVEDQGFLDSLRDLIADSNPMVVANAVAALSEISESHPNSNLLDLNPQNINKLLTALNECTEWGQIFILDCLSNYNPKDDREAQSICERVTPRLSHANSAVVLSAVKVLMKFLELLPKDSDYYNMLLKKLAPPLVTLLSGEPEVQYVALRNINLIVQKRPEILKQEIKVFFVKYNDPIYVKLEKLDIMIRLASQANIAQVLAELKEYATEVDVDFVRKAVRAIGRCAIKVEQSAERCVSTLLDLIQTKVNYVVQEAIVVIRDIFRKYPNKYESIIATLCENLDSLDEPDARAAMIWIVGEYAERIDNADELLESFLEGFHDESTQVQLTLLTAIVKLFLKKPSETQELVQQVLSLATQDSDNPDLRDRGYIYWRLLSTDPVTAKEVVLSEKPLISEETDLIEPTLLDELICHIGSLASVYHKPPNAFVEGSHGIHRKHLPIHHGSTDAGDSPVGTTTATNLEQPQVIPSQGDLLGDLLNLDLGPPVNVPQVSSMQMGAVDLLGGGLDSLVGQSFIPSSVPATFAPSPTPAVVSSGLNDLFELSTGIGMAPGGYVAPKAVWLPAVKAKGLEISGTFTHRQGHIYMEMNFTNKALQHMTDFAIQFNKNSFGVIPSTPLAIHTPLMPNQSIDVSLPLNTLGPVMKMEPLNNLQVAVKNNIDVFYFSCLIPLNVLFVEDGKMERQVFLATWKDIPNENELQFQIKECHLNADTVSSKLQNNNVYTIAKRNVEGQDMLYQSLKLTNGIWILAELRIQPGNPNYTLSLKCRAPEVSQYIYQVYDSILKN
Sequence of ATP-binding cassette sub-family B member 6 (Homo sapiens) (Q9NP58 whole entry, looked up): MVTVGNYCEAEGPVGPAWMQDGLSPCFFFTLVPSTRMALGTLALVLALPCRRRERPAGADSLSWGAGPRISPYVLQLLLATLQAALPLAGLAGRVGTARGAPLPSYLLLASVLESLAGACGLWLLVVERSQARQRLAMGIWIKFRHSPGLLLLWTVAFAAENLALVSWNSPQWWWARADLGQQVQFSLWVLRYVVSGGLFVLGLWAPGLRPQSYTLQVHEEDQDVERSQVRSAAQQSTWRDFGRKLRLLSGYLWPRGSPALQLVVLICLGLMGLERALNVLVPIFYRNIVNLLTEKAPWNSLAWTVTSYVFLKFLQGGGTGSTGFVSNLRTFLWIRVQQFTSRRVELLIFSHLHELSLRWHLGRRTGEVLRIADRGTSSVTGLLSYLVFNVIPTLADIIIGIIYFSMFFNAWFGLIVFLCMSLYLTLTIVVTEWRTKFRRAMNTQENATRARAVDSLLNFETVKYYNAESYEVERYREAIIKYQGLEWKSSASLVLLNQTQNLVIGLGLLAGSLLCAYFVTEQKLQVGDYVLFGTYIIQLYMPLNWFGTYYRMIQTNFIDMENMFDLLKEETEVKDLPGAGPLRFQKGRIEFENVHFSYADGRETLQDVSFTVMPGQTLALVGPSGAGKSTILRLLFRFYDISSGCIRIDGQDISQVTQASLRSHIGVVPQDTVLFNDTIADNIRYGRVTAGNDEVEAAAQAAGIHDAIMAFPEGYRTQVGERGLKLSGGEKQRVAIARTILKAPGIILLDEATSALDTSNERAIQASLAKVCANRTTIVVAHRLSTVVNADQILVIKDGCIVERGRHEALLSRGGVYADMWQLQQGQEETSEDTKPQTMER
Sequence of Beta-adrenergic receptor kinase 1 (Homo sapiens) (P25098 whole entry, looked up): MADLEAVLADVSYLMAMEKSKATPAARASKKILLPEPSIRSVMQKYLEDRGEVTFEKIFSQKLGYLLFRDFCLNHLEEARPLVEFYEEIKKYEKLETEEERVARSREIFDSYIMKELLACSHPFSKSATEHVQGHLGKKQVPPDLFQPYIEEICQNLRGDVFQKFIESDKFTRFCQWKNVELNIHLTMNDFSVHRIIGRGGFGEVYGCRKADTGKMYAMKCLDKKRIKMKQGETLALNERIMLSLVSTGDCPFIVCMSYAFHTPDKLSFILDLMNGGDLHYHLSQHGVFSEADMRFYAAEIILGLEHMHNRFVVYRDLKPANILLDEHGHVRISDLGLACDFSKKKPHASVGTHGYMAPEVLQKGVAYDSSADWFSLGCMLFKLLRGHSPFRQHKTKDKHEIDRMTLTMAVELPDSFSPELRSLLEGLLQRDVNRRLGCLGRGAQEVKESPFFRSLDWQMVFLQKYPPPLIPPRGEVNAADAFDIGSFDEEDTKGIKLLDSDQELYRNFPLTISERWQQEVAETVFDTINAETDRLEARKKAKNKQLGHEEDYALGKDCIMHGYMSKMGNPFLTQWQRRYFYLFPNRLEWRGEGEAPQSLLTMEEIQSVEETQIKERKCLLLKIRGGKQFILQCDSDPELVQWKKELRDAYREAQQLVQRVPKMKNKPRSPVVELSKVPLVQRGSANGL

Take `O=C(CN1CC[n+]2c(-c3cccs3)csc21)c1ccc(Br)cc1`: the percent of DMSO control GFP in experiment [1] was 103% (inactive). Further, the GFP response vs DMSO in [2] was 104% (inactive); in experiment [4], 103% (inactive). Further, the percent response of DMSO control in experiment [3] was 108% (inactive). The GFP response, % of DMSO in experiment [5] was 107% (inactive). The compound further returned a double positive events in experiment [6] of 64%. Moreover, the vesicle binding response in [6] was 142% (inactive). Also, the inhibition in experiment [7] is 1.59% (inactive); in [11], 14.7% (inactive); in [15] it was -9% (inactive). For the same compound, the superoxide response (% of plate) in experiment [8] was 96.7% (inactive). In addition, the aptamer binding inhibition in [9] was 0% (inactive). In addition, the values for the response in experiment [10] and in experiment [12] were 10.7% (inactive) and 1.44% (inactive), respectively. Further, the binding (% of control) in experiment [13] is 99% (inactive). Moreover, the efflux inhibition (fraction of control) in experiment [14] is -0.085 (inactive). In [16], the differentiation response is -7.5% (inactive).

For `O=C(OCC1CCCN2CCCCC12)c1ccc2c(c1)OCO2` (stereo not given), in experiment [1], the percent of DMSO control GFP is 93.7% (inactive). Besides, the GFP response vs DMSO was 112% (inactive) in experiment [2] and 75.9% (inactive) in experiment [4]. In addition, the percent response of DMSO control in [3] is 104% (inactive). Besides, in experiment [5], the GFP response, % of DMSO was 95.9% (inactive). This compound also displayed a double positive events in [6] of 63.4%. In [6], the vesicle binding response was 208% (inactive). In addition, the inhibition in experiment [7] is 13.2% (inactive); in experiment [11], -5.07% (inactive); in experiment [15], 15% (inactive). The superoxide response (% of plate) in experiment [8] was 99.6% (inactive). Further, the aptamer binding inhibition in experiment [9] is 5% (inactive). In addition, the response in experiment [10] was -1.89% (inactive); in [12] it was 12% (inactive). For the same compound, in experiment [13], the binding (% of control) was 104% (inactive). For the same compound, the efflux inhibition (fraction of control) in experiment [14] was -0.38 (inactive). In addition, the differentiation response in [16] was 0% (inactive).

Take `COc1ccc2[nH]c(=O)c(CNC3CCCCC3)cc2c1`: the percent of DMSO control GFP in [1] is 102% (inactive). Moreover, the GFP response vs DMSO is 103% (inactive) in experiment [2] and 98% (inactive) in experiment [4]. Also, in experiment [3], the percent response of DMSO control was 106% (inactive). Besides, the GFP response, % of DMSO in experiment [5] is 99.9% (inactive). The compound further registered a double positive events in experiment [6] of 63.6%. Also, the vesicle binding response in experiment [6] was 244% (inactive). The figures for the inhibition in experiment [7], in experiment [11] and in experiment [15] were 11% (inactive), -0.94% (inactive) and -1% (inactive), respectively. In addition, the superoxide response (% of plate) in experiment [8] was 106% (inactive). Further, the aptamer binding inhibition in experiment [9] is 2% (inactive). In addition, the response was -1.53% (inactive) in [10] and 1.21% (inactive) in experiment [12]. For the same compound, the binding (% of control) in experiment [13] was 95.5% (inactive). Also, in experiment [14], the efflux inhibition (fraction of control) is -0.01 (inactive). In addition, the differentiation response in [16] was 0.24% (inactive).

In the case of `COc1ccccc1NC(=O)C12CCC(C)(C(=O)C1)C2(C)C` (stereo not given), the percent of DMSO control GFP in experiment [1] is 99.3% (inactive). For the same compound, the values for the GFP response vs DMSO in experiment [2] and in experiment [4] were 105% (inactive) and 124% (inactive), respectively. In addition, the percent response of DMSO control in experiment [3] was 102% (inactive). Also, the GFP response, % of DMSO in experiment [5] is 109% (inactive). The same compound yielded a double positive events in experiment [6] of 63.5%. Also, in experiment [6], the vesicle binding response is 173% (inactive). Further, the inhibition in [7] is -2.82% (inactive); in experiment [11], 15.9% (inactive); in experiment [15], 1% (inactive). For the same compound, the superoxide response (% of plate) in experiment [8] was 121% (inactive). The aptamer binding inhibition in [9] is 5% (inactive). Besides, the response in [10] is -14.9% (inactive); in [12], -0.35% (inactive). Further, in [13], the binding (% of control) is 102% (inactive). For the same compound, the efflux inhibition (fraction of control) in experiment [14] is 0 (inactive). The differentiation response in [16] is -4% (inactive).

Consider `CC(C)(C)OC(=O)COc1cc(OCC(=O)OC(C)(C)C)c2c(=O)cc(-c3ccccc3)oc2c1`, for which the percent of DMSO control GFP in [1] is 105% (inactive). Further, the GFP response vs DMSO in experiment [2] is 107% (inactive); in experiment [4] it was 105% (inactive). Besides, the percent response of DMSO control in experiment [3] is 102% (inactive). Also, the GFP response, % of DMSO in experiment [5] is 100% (inactive). The double positive events in [6] turned out to be 60.3%. Also, the vesicle binding response in experiment [6] is 77.9% (inactive). For the same compound, the inhibition was -29.2% (inactive) in experiment [7], -7.67% (inactive) in experiment [11] and 35% (inactive) in experiment [15]. Moreover, the superoxide response (% of plate) in [8] is 94.8% (inactive). Moreover, the aptamer binding inhibition in experiment [9] is 1% (inactive). Moreover, the response in [10] is -17% (inactive); in [12], 2.77% (inactive). Moreover, in experiment [13], the binding (% of control) was 105% (inactive). Moreover, the efflux inhibition (fraction of control) in experiment [14] was -0.07 (inactive). In addition, the differentiation response in experiment [16] was -4.57% (inactive).

The values are drawn from PubChem BioAssay.
